# Test results taken from the supplement of paper PMC11732987, “Enantioselective OTUD7B fragment discovery through chemoproteomics screening and high-throughput optimisation” (Communications Chemistry, 2025).
# A number with no mark means an inactive call.
# Experiments:
# Assay in all cases: log2 ratio of Biotin-Ahx-Ub-VS probe labelling (fragment/DMSO); higher = less target engagement (more negative = stronger competition), active = hit call of the paper (q ≤ 0.05, log2 ratio ≤ -1)
# Conditions in all cases: compound concentration: 200 uM; treatment time: 3 h
# USP19 = target: T1, USP19 (UniProt O94966)
# T1 sequence (whole entry): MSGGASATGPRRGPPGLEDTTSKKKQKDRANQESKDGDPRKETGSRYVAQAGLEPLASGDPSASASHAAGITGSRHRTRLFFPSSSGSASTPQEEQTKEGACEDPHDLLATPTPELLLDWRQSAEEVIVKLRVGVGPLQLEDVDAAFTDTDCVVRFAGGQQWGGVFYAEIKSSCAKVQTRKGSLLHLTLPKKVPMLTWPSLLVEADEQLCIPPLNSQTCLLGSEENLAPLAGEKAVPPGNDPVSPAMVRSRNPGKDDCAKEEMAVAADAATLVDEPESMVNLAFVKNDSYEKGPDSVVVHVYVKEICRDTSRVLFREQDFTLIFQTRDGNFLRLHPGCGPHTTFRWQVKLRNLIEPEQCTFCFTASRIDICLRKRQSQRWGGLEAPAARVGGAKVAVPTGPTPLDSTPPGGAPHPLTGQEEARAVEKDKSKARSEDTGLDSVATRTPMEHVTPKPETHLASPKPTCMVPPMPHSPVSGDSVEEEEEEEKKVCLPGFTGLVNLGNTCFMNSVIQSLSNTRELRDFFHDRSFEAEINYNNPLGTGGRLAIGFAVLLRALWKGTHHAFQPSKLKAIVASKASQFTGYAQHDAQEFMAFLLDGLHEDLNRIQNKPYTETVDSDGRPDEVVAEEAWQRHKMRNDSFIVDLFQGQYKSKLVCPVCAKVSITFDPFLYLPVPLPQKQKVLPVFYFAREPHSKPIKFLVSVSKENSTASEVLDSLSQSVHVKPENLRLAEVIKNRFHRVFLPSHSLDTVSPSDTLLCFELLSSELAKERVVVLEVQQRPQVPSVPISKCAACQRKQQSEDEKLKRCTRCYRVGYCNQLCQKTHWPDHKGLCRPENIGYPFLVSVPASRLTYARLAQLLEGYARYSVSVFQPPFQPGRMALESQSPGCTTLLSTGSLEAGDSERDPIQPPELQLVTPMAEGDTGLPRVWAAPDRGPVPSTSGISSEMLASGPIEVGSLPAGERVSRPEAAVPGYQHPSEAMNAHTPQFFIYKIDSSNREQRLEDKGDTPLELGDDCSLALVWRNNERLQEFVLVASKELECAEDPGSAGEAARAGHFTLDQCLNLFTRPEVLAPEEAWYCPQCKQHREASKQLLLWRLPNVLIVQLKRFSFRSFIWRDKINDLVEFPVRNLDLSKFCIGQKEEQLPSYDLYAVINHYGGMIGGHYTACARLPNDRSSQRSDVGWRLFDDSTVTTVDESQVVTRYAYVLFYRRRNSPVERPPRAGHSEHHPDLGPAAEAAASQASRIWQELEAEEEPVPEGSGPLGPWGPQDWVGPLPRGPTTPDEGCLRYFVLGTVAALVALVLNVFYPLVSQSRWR
# Procedure, shortened: (§1)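 Labelled DUBs from HEK293T lysate were NeutrAvidin-enriched, digested with LysC and trypsin, and run by diaPASEF LC-MS/MS. Before that, each 495 µg sample in Tris/CHAPS/IGEPAL buffer with protease inhibitors was treated in triplicate with fragment at 200 µM or vehicle for 3 h, then with Biotin-Ahx-Ub-VS at 0.5 µM final for 1 h. Values are average log2 ratios of fragment over vehicle by unpaired t-test, based on global-median-normalised Spectronaut label-free quantities from proteins with ≥2 unique peptides.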
# USP24 = USP24 (UniProt Q9UPU5)
# Procedure, shortened: as §1
# USP25 = target: T2, USP25 (UniProt Q9UHP3)
# T2 sequence (whole entry): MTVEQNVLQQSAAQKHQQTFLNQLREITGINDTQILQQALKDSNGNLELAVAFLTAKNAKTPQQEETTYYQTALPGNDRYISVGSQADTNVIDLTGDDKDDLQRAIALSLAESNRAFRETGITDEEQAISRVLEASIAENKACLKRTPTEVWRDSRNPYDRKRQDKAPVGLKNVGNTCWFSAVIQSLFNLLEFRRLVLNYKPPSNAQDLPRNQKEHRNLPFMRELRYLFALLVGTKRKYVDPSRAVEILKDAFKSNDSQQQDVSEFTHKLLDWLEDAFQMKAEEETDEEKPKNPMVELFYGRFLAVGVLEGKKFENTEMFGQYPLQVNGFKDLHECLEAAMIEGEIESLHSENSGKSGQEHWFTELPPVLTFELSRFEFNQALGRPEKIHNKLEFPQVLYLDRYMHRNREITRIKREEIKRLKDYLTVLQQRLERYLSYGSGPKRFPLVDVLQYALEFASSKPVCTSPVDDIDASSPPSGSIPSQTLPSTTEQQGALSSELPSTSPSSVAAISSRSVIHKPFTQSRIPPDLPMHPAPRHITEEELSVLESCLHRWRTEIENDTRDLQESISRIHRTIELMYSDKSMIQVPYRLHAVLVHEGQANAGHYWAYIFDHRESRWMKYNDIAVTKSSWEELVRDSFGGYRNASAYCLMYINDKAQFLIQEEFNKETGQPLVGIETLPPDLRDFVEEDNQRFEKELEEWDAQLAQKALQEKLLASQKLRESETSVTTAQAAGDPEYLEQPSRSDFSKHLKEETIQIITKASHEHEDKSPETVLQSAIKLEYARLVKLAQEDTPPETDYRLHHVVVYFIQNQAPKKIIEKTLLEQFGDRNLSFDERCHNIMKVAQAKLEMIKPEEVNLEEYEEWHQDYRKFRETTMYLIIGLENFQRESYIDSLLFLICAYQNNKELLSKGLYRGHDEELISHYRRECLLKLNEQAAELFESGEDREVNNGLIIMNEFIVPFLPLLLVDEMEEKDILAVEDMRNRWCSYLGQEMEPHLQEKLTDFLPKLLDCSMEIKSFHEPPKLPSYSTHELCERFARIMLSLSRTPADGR
# Procedure, shortened: as §1
# USP28 = target: T3, USP28 (UniProt Q96RU2)
# T3 sequence (whole entry): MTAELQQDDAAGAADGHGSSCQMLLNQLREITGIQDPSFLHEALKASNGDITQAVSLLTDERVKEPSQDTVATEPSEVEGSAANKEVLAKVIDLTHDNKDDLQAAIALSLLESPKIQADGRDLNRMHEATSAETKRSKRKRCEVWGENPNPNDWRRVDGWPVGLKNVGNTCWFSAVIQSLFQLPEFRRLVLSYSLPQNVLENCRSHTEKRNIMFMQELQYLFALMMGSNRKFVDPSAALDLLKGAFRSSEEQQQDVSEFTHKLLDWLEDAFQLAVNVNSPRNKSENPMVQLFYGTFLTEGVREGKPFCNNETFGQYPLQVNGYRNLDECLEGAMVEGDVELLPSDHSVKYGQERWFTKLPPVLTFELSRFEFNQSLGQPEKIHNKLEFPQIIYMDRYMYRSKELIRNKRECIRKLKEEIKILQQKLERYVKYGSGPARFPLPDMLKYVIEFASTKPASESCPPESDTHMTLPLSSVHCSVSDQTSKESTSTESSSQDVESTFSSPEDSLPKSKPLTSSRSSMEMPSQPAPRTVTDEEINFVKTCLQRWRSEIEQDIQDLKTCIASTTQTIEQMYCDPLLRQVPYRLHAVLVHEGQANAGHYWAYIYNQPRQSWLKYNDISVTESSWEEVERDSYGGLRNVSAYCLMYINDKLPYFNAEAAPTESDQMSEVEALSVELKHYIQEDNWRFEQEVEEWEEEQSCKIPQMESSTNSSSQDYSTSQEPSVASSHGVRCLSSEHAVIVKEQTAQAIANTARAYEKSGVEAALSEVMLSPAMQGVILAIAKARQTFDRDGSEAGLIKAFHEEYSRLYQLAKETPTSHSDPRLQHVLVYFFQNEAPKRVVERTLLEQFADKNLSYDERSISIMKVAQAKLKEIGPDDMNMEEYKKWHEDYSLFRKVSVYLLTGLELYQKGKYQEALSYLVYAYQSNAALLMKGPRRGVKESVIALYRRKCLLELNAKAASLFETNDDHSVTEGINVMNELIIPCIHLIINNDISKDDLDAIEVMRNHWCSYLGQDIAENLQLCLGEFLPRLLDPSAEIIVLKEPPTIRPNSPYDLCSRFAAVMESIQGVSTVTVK
# Procedure, shortened: as §1
# Chain of USP24 (Q9UPU5 whole entry): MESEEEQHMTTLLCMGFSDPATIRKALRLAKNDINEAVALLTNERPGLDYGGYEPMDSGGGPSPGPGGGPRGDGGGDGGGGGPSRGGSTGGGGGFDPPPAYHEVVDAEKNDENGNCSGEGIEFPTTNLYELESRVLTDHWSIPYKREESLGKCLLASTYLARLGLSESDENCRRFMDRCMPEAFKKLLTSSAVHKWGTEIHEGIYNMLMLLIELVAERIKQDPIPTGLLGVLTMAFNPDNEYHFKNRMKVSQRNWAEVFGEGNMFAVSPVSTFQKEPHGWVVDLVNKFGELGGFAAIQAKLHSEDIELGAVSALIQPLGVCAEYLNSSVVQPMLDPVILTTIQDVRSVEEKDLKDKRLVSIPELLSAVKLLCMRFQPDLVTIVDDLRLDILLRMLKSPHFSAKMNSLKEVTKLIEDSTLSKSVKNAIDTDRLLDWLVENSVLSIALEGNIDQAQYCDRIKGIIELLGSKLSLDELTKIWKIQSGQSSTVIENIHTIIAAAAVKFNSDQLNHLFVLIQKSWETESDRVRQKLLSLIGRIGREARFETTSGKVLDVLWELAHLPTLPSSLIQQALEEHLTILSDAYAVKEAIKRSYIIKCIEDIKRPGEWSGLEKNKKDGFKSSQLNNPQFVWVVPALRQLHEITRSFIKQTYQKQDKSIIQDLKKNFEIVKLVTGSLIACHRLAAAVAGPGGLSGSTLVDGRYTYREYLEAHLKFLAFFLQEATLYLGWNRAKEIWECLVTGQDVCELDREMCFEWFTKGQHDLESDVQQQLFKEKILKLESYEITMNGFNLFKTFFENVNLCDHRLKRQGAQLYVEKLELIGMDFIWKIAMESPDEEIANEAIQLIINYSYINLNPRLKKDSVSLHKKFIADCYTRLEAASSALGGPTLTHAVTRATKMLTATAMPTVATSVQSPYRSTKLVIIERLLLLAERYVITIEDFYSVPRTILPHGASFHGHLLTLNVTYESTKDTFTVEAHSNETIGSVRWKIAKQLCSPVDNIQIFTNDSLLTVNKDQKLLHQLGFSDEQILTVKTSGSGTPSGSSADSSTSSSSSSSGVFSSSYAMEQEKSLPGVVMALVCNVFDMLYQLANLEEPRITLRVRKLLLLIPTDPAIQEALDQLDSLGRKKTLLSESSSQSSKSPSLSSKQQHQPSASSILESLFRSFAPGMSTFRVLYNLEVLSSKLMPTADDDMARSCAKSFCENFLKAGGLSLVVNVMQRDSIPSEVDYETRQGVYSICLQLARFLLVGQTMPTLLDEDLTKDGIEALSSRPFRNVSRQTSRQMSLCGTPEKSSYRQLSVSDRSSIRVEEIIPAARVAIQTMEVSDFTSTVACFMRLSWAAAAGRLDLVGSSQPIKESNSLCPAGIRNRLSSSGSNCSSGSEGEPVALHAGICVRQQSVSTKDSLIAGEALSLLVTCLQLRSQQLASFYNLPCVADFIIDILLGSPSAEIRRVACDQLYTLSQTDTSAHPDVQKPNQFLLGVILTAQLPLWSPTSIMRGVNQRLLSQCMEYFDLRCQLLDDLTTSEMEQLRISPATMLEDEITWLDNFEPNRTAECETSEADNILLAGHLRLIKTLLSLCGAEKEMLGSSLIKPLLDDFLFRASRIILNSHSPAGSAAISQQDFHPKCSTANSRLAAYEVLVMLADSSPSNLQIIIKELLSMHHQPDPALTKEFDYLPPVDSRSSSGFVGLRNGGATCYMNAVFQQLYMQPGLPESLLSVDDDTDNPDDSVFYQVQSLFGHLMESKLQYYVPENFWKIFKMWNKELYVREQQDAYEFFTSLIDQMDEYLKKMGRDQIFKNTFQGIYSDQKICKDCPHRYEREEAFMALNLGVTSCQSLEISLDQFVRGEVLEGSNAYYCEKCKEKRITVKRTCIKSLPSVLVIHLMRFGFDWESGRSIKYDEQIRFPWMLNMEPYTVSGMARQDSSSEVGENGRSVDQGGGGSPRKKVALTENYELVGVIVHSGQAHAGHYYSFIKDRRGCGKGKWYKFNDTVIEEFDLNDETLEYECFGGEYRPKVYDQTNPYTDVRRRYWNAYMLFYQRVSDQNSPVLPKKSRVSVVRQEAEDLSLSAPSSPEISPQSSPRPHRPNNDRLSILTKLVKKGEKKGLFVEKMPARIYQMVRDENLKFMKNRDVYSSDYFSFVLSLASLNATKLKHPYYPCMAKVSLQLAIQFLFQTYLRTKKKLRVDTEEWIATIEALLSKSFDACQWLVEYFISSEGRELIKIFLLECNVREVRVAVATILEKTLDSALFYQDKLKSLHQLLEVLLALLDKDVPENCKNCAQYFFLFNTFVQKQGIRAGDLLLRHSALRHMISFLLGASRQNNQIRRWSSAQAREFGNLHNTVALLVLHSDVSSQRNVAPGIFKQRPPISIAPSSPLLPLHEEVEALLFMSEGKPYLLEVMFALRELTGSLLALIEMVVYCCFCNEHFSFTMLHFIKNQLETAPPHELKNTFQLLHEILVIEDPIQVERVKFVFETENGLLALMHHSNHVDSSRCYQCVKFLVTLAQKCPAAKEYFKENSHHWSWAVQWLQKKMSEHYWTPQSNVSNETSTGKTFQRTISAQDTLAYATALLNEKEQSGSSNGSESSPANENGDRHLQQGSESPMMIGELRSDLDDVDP
smiles,measurement,setting,value
COc1ccc(-c2csc(NC(=O)CCl)n2)cc1,log2 ratio of Biotin-Ahx-Ub-VS probe labelling,USP19,-0.674
same,log2 ratio of Biotin-Ahx-Ub-VS probe labelling,USP24,-1.44 (active)
same,log2 ratio of Biotin-Ahx-Ub-VS probe labelling,USP25,-0.591
same,log2 ratio of Biotin-Ahx-Ub-VS probe labelling,USP28,-0.741
